The nature of test [1]: qHTS to identify inhibitors of the type 1 interferon - major histocompatibility complex class I in skeletal muscle: primary screen against the NCATS Pharmaceutical Collection (AID 1347407).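 Also: luminescence of HiBiT knocked into endogenous HLA-B as interferon-induced MHC class I level; % is scaled to controls: 0 for no effect and ±100 for the full control effect.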 In a few lines: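 Compounds […] were added to CRISPR-engineered HLA-B-HiBiT C25cl48 human myoblasts with 4.0 ng/ml IFN-beta. After 24 hrs at 37 C, cells were lysed and HiBiT luminescence measured.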
On the technique in general: In qHTS, concentration-response curves come from the screen itself.

The target in test [2] is Protein phosphatase 1D (Homo sapiens) (UniProt O15297). As to the kind of experiment: RapidFire Mass Spectrometry qHTS Assay for Modulators of WT P53-Induced Phosphatase 1 (WIP1) (AID 1347424).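 Also: amount of dephosphorylated VEPPL-S-QETFS peptide product formed by WIP1; series mostly up to about 63 µM; plate controls were DMSO wells for no effect and GSK830371 inhibitor control at 10 µM for full effect.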 A digest of the protocol: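 WIP1 (10 nM final) was preincubated 1 h at room temperature with compounds in Tris-HCl pH 7.5, 30 mM MgCl2, TCEP, EGTA, BSA; 2 uM VEPPL-pS-QETFS phosphopeptide was added for 5 min, quenched with formic acid, and dephosphorylated product quantified by RapidFire MS.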

Test [3] in a line: Primary qHTS for inhibitors of La Crosse Virus (LACV) - induced cell death in SH-SY5Y cells (AID 1508616).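 Also: top concentration of the series differs between compounds; 0% = infected DMSO wells and 100% = uninfected DMSO wells; higher means more rescue of cells from virus-induced death.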 In a few lines:
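Protection against LACV-induced cell death is scored in SH-SY5Y cells exposed to compounds and virus (0.01 MOI) for 6 days. Data normalized to virus-infected DMSO wells and virus-free DMSO wells.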

Test [4] has as its target Calcium and integrin-binding protein 1 (Homo sapiens) (UniProt Q99828). As to the kind of experiment: Primary qHTS for Identification of Calcium Integrin Binding Protein 1 (CIB1) Competitor (AID 1508620).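 Also: GST tagged CIB1 binding a fluorescein labelled alphaIIb integrin peptide tracer; top concentration of the series differs between compounds; % is scaled to controls: 0 for no effect and ±100 for the full control effect.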 A digest of the protocol: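 Fluorescence polarization competition: CIB1-GST (1 uM final) preincubated with compound 15 min at room temperature, then FITC-labeled alphaIIb peptide (100 nM final) added for another 15 min. Polarization read at Ex 480/Em 540.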

The nature of test [5]: Primary qHTS for small molecule stabilizers of the endoplasmic reticulum resident proteome: Secreted ER Calcium Modulated Protein (SERCaMP) assay (AID 1508630). Also: % is scaled to controls: 0 for no effect and ±100 for the full control effect. In a few lines:
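GLuc-SERCaMP-expressing SH-SY5Y cells, pretreated 16 h with compound, are challenged with thapsigargin to empty ER calcium stores; after 4 h, coelenterazine is added directly to the medium and luminescence is imaged.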

Test [6] can be described thus: A High-Content qHTS Against Drug Library for the Identification of Small Molecules that Inhibit DYT1 Early Onset Primary Dystonia-Associated Cell Pathology (AID 1645839; calls by dose curve; also: series mostly up to about 46 µM). In a few lines: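 Readout: %pathology, the punctate EGFP-TorsinA distribution from imaging, as the primary channel and cell count as the toxicity counterscreen. HEK293 Flp-In cells expressing delE TorsinA were induced with tetracycline and treated with compound for 48 h.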

The target in test [7] is Protein phosphatase 1D (Homo sapiens) (UniProt O15297). As to the kind of experiment: Rhodamine-PBP qHTS Assay for Modulators of WT P53-Induced Phosphatase 1 (WIP1) (AID 1347425). Also: % of control where 0% means no effect. A digest of the protocol: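 5 nM WIP1 + 10 uM Rh-PBP, 50 mM Tris pH 7.5, 30 mM MgCl2, 1 mM TCEP, 0.1 mM EGTA, BSA; cpds pinned, 1 hr RT; + 10 uM phosphopeptide; fluorescence 1-min reads x 11 min; delta = f1 - f0.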

A short description of test [8]: qHTS for inhibitors of adenylyl cyclases using a fission yeast platform: a pilot screen against the NCATS LOPAC library (AID 1347410).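 Also: plate controls were DMSO vehicle for no effect and DPI positive control for full effect.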 A digest of the protocol: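 GFP from fbp1-GFP reporter, read by Acumen laser cytometry, indicates AC inhibition in fission yeast expressing AC9, GNAS and PDE4D2. Cells grown 18 h in the dark at 30C with compounds, final up to 57 uM.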

Test [9] can be described thus: Counterscreen qHTS for small molecule stabilizers of the endoplasmic reticulum resident proteome: GLuc-NoTag assay (AID 1508627). Also: potency is read from the fitted curve at half-maximal effect. A digest of the protocol:
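SH-SY5Y cells stably expressing constitutively secreted GLuc (no SERCaMP tag) were pre-incubated 5 h, treated with compound for 19 h, then 100 nM thapsigargin for 4 h at 37C; medium GLuc read by coelenterazine luminescence.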
For orientation: The purpose of a counterscreen is to sort out artefacts and off-target activity.

A short description of test [10]: Confirmatory qHTS for small molecule stabilizers of the endoplasmic reticulum resident proteome: Secreted ER Calcium Modulated Protein (SERCaMP) assay (AID 1508628). Also: nearly all actives have a fitted effect of over 40% in size. Also: potency is read from the fitted curve at half-maximal effect. A digest of the protocol: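 SH-SY5Y cells stably expressing GLuc-SERCaMP, treated 16 h with compound (primary 1.53, 7.67, 38.3 uM; confirmation 11 concentrations, up to 76.6 uM), then 100 nM thapsigargin for 4 h. Secreted Gaussia luciferase in medium read by coelenterazine luminescence.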

The nature of test [11]: Cell Viability qHTS for small molecule stabilizers of the endoplasmic reticulum resident proteome (AID 1508629).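 Also: compound exposure about 46 h in total before the viability read.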 Also: potency is read from the fitted curve at half-maximal effect. As to conditions: cell viability counter-screen, 100 nM thapsigargin for final 4 h.
In test [12] the target is Single-stranded DNA cytosine deaminase (Homo sapiens) (UniProt Q9GZX7). Nature of the test: Validation qHTS assay for inhibitors of Activation Induced Cytidine Deaminase (AID): AID signal (AID 1347429). Also: % is scaled to controls: 0 for no effect and ±100 for the full control effect. In a few lines: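 Fluorescence at 540 nm excitation and 590 nm emission reports ssDNA cytosine deamination by AID, with UDG in the same well. Compound-treated reactions ran 4 hr at room temperature with DJC20/DJC23 substrate, followed by 30 min NaOH treatment.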

Test [13] addresses Calcium and integrin-binding protein 1 (Homo sapiens) (UniProt Q99828). As to the kind of experiment: Validation qHTS for Identification of Calcium Integrin Binding protein 1 (CIB1) Competitor (AID 1508618). Also: % is scaled to controls: 0 for no effect and ±100 for the full control effect. A digest of the protocol: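 Displacement of FITC-alphaIIb peptide (100 nM) from CIB1-GST (1 uM) is monitored by polarization in quantitative HTS format; buffer carries 5 mM CaCl2 and 125 mM NaCl at pH 7.4, incubations are at room temperature.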

The nature of test [14]: qHTS to identify inhibitors of the type 1 interferon - major histocompatibility complex class I in skeletal muscle: primary screen against the NCATS Mechanism Interrogation Plate v5.0 (MIPE) Libary (AID 1347411).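 Also: plate controls were vehicle for no effect and reference inhibitor for full effect; nearly all actives have a fitted effect of over 65% in size.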 In a few lines:
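Luminescence from HiBiT-tagged endogenous HLA-B*08:01 served as the MHC class I read-out. CRISPR-engineered C25cl48 human myoblasts received 4.0 ng/ml IFN-beta plus compound for 24 hrs, with an 11-point, 1:3 series topping at 46 uM final.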

Each structure is given as a SMILES string. Unmarked numbers belong to inactive results. Results filed as inconclusive are left out. The source made the active and inactive calls. Unless noted, calls follow the shape of the dose curve; as a rule, active = well fitted curve in the direction sought with a large enough effect; inconclusive = small, poorly fitted or top-dose-only effect, or another doubt; inactive = no such curve, though single readings can be large; an effect the other way counts as inactive or inconclusive.

Calcium and integrin-binding protein 1 (Homo sapiens), sequence (Q99828 whole entry, looked up): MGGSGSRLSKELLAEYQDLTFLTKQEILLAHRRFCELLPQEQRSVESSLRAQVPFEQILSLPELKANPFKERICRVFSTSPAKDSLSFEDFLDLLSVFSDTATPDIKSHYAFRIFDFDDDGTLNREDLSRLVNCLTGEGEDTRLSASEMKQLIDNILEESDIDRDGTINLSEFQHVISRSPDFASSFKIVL
Single-stranded DNA cytosine deaminase (Homo sapiens), sequence (Q9GZX7 whole entry, looked up): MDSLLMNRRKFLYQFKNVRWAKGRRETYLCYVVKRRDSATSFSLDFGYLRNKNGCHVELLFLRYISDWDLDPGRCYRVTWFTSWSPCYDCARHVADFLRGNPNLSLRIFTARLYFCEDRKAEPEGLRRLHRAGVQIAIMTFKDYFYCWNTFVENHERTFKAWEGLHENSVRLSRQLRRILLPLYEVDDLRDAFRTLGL
Protein phosphatase 1D (Homo sapiens), sequence (O15297 whole entry, looked up): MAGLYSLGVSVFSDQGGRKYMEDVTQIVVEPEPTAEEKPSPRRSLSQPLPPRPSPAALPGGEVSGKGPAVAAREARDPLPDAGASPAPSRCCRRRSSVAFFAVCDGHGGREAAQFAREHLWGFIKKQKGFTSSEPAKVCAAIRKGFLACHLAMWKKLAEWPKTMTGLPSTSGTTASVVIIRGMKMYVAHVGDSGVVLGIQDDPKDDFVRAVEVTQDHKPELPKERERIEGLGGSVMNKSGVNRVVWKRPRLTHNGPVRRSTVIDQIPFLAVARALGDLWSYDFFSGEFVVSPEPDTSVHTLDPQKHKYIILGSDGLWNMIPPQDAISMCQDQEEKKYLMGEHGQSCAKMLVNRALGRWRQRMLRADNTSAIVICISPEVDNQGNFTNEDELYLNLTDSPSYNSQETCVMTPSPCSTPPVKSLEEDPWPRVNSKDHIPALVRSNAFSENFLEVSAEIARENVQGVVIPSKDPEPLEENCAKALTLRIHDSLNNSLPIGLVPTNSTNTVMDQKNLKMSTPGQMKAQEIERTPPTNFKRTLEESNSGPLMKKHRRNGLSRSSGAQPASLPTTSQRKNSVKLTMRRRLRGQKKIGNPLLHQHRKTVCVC

As for `Cc1ncc([N+](=O)[O-])n1CC(O)CCl` (stereo not drawn), the Potency result in test [1], in [5] and in test [6] was “inactive” in each case. Also, the outcome in test [2], in test [3] and in test [4] was inactive.
With `O=C(O)CC(O)C(=O)O` (stereo not drawn), the Potency entry in test [1] and in test [6] was “inactive” in each case. Besides, the compound was classed as inactive in test [2], in test [3] and in test [4].
With `c1ccc(CN(CC2=NCCN2)c2ccccc2)cc1`, the Potency result in test [1] and in test [5] was “inactive” each time. Besides, the outcome in [2] and in test [3] was inactive.
In the case of `Nc1ccc(S(=O)(=O)Nc2nccs2)cc1`, the Potency entry in test [1], in [5] and in [6] was “inactive” each time. In addition, the result in test [2], in [3] and in [4] was inactive.
As to `O=C(O)[C@H](O)c1ccccc1`, the Potency entry in test [1] and in test [6] was “inactive” in each case. In addition, the result in [2], in test [7] and in test [4] was inactive.
For `NS(=O)(=O)c1cc2c(cc1Cl)NC(CSCc1ccccc1)=NS2(=O)=O`, the Potency result in test [1], in test [5] and in test [6] was “inactive” throughout. Further, the compound was classed as inactive in [2], in [3] and in [4].
For the compound `CCOC(CN1CCN(CC(C)C(=O)c2ccccc2)CC1)c1ccccc1` (stereo not drawn), the Potency entry in test [1], in [5] and in [6] was “inactive” throughout. Also, the outcome in test [2], in test [7] and in test [4] was inactive.
Consider `C[C@@H]1CCN(C(=O)[C@H](CCCN=C(N)N)NS(=O)(=O)c2cccc3c2NC[C@H](C)C3)[C@@H](C(=O)O)C1`, for which the Potency entry in [1] and in [6] was “inactive” throughout. In addition, the call in [2], in test [3] and in [4] was inactive.
As for `O=C1O[C@H]([C@@H](O)CO)C(O)=C1O`, the Potency result in test [1] and in [6] was “inactive” throughout. In addition, the compound was classed as inactive in [2] and in test [7].
For `CCN(CC)CCSC(=O)C(c1ccccc1)c1ccccc1`, the Potency entry in test [1] and in test [6] was “inactive” throughout. Further, the result in test [2], in test [3] and in test [4] was inactive.
On to `O=C1Nc2ccc(Cl)cc2[C@@](C#CC2CC2)(C(F)(F)F)O1`, for which the Potency entry in test [1] and in test [5] was “inactive” in each case. The compound was called inactive in test [2], in test [3] and in test [4].
Take `C/C(=C(\CCOP(=O)(O)O)SC(=O)c1ccccc1)N(C=O)Cc1cnc(C)nc1N`: the activity change, negative = inhibition in test [1] is -12.9% [at 3.83 µM]; in test [2] it was 3.91% [at 6.17 µM]; in test [4], -4.19% [at 12.4 µM]; in test [5], -22.1% [at 3.88 µM]. For the same compound, the activity change in test [3] is -1.14% [at 0.431 µM].
As for `CCOc1ccc2ccccc2c1C(=O)N[C@@H]1C(=O)N2[C@@H]1SC(C)(C)[C@@H]2C(=O)O`, the Potency result in test [1] and in [6] was “inactive” throughout. Also, the result in test [2], in test [3] and in [4] was inactive.
`O=S(=O)(O)NC1CCCCC1`: the Potency entry in test [1] and in test [6] was “inactive” in each case. Besides, the outcome in [2], in test [7] and in [4] was inactive.
For `CNCCC(Oc1ccc(C(F)(F)F)cc1)c1ccccc1` (stereo not drawn), the compound was classed as inactive in test [8], in test [2] and in test [7]. The Potency in test [9] was 44.7 µM (active); in test [11], 25.1 µM (active). Moreover, the Potency entry in test [10] and in test [5] was “inactive” in each case.
In the case of `CC(O)CN(CCN(CC(C)O)CC(C)O)CC(C)O` (stereo not drawn), the call in test [2], in test [7], in test [3] and in test [4] was inactive.
In the case of `CSc1ccc2c(c1)C(N1CCN(C)CC1)Cc1ccccc1S2` (stereo not drawn), the outcome in test [8], in test [2] and in test [4] was inactive. Besides, in test [12], the Potency result is “inactive”.
As to `CC(C)(C)[C@]1(O)CCN2C[C@H]3c4ccccc4CCc4cccc(c43)[C@@H]2C1`, the outcome in test [8] and in [13] was inactive. For the same compound, the Potency entry in test [12] is “inactive”. Also, the Potency in test [10] was 12.6 µM (active). For the same compound, the max response in test [11] was 16.4%.
Take `NC(=O)c1ncn([C@@H]2O[C@H](CO)[C@@H](O)[C@H]2O)n1`: the result in test [8], in test [2], in test [7], in test [3], in test [13] and in [4] was inactive. The Potency result in test [14], in test [12], in test [5] and in test [6] was “inactive” in each case.
Consider `O=C(O)[C@@H]1CSCN1`, for which the Potency entry in test [1], in test [5] and in [6] was “inactive” each time. The call in test [2] and in test [4] was inactive.
As to `COc1ccc(Cl)cc1C(=O)NCCc1ccc(S(=O)(=O)NC(=O)NC2CCCCC2)cc1`, the outcome in test [8], in [3] and in test [4] was inactive. In addition, the Potency entry in test [12], in [5] and in test [6] was “inactive” each time.
